Source: the supplement of paper PMC11732987, “Enantioselective OTUD7B fragment discovery through chemoproteomics screening and high-throughput optimisation” (Communications Chemistry, 2025)

How the values were obtained:
Assay in all cases: log2 ratio of Biotin-Ahx-Ub-VS probe labelling (fragment/DMSO); higher = less target engagement (more negative = stronger competition), active = hit call of the paper (q ≤ 0.05, log2 ratio ≤ -1)
Conditions in all cases: compound concentration: 200 uM; treatment time: 3 h
USP19 = molecular target: T1, USP19 (UniProt O94966)
T1 sequence (whole entry): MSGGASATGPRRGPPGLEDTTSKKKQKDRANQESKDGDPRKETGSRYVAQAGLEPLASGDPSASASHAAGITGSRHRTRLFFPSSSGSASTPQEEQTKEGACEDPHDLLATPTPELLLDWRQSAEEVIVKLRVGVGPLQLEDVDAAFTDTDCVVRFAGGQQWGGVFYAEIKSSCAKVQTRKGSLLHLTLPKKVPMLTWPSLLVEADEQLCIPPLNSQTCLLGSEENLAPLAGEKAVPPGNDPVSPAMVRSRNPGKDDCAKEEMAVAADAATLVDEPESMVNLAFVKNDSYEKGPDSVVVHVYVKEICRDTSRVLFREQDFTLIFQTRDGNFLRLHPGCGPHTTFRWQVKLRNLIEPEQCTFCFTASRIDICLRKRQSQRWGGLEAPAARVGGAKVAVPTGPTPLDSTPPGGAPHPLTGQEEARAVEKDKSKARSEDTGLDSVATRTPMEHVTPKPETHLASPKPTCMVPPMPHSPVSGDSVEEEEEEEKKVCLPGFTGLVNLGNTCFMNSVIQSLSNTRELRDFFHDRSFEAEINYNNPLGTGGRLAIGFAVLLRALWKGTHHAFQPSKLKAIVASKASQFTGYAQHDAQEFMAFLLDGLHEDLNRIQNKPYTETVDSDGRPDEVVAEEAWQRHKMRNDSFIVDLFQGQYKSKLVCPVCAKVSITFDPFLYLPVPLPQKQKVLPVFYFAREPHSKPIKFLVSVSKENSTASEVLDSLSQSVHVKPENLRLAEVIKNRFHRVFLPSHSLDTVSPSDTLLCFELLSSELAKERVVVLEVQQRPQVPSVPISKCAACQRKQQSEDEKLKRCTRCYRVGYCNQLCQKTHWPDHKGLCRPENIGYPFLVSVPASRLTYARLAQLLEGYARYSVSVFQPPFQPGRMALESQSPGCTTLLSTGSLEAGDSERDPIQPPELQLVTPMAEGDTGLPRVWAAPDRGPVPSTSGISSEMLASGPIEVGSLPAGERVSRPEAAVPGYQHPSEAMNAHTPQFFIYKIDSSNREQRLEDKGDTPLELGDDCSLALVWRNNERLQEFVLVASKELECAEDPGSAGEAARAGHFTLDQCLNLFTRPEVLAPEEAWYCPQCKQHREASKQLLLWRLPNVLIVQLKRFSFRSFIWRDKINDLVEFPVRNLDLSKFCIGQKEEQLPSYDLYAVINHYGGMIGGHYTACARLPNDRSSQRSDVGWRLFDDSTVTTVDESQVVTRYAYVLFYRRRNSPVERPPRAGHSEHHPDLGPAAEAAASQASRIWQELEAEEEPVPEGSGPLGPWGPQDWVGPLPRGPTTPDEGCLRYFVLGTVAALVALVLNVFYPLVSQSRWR
Method in brief: (§1)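 HEK293T lysate (495 µg per sample, in Tris/CHAPS/IGEPAL buffer with protease inhibitors) was exposed in triplicate for 3 h to fragment at 200 µM or to vehicle, then to Biotin-Ahx-Ub-VS at 0.5 µM final for 1 h. Labelled DUBs were enriched on NeutrAvidin, digested with LysC and trypsin, and analysed by diaPASEF LC-MS/MS. Spectronaut label-free quantities were normalised to the global median, and values are average log2 ratios of fragment over vehicle from an unpaired t-test. Only proteins with ≥2 unique peptides were used.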

USP24 = USP24 (UniProt Q9UPU5)
USP24, sequence (Q9UPU5 whole entry): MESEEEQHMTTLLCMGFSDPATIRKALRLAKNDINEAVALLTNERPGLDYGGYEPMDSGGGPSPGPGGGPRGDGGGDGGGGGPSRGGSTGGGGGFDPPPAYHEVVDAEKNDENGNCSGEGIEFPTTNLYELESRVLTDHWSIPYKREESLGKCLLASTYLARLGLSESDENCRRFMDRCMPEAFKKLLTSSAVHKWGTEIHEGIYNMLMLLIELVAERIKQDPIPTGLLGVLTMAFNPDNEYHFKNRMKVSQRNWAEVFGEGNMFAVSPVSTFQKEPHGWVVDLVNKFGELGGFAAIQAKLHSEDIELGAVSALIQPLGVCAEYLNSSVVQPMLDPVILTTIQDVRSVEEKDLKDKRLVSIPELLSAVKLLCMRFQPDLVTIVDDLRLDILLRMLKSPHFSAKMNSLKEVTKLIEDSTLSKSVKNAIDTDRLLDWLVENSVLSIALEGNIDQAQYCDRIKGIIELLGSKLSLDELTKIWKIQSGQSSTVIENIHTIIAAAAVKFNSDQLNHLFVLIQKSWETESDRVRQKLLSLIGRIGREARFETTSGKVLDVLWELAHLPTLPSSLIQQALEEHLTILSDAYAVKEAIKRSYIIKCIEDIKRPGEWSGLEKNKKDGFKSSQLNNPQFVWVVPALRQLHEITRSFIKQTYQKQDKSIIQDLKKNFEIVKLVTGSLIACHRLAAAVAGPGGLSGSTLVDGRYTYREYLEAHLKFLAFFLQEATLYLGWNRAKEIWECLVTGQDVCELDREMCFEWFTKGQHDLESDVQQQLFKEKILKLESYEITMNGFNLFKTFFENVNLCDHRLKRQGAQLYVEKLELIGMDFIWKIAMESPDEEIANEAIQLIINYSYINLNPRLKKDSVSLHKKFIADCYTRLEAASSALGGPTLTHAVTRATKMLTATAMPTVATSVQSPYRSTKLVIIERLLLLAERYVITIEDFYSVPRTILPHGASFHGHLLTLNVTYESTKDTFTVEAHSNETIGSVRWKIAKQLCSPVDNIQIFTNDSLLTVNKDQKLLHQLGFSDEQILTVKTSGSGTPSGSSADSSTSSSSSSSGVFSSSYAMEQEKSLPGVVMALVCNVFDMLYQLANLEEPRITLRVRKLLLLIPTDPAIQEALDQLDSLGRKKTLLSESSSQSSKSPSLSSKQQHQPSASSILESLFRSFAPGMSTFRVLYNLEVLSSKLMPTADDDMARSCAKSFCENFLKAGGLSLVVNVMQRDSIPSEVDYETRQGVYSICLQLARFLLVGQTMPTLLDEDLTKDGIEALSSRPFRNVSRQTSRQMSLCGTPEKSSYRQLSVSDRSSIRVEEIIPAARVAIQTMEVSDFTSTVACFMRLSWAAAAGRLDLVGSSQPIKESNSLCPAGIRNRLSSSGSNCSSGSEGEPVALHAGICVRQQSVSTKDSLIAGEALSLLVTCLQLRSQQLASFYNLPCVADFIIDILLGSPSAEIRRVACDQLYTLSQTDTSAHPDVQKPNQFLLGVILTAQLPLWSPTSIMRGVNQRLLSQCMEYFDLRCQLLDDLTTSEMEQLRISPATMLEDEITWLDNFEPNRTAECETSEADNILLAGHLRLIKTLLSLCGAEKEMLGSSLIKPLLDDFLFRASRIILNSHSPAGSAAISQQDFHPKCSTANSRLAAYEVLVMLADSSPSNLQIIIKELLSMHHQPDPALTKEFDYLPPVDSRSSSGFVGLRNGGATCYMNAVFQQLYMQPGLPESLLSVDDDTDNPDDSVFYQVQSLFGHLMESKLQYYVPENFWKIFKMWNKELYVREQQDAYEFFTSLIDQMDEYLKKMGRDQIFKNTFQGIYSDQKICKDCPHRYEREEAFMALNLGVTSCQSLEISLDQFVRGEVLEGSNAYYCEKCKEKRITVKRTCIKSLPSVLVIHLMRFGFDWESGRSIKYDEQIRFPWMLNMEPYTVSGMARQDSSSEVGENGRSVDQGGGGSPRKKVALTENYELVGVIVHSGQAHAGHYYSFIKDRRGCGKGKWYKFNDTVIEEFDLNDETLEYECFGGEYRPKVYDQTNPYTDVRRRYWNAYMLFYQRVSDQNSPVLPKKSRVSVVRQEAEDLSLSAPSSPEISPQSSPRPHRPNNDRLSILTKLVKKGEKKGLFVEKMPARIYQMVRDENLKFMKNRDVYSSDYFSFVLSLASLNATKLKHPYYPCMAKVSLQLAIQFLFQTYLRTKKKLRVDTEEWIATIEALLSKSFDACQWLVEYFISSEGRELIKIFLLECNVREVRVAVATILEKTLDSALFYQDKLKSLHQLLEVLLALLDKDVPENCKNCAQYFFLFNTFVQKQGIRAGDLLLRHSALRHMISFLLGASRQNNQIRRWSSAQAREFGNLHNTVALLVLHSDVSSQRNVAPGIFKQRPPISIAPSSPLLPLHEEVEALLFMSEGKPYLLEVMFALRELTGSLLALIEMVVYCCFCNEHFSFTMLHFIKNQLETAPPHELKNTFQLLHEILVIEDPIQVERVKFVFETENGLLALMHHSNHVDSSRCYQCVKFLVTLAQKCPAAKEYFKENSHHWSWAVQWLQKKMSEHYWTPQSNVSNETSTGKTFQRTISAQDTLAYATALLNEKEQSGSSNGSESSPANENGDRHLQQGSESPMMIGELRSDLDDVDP
Method in brief: as §1

USP25 = molecular target: T2, USP25 (UniProt Q9UHP3)
T2 sequence (whole entry): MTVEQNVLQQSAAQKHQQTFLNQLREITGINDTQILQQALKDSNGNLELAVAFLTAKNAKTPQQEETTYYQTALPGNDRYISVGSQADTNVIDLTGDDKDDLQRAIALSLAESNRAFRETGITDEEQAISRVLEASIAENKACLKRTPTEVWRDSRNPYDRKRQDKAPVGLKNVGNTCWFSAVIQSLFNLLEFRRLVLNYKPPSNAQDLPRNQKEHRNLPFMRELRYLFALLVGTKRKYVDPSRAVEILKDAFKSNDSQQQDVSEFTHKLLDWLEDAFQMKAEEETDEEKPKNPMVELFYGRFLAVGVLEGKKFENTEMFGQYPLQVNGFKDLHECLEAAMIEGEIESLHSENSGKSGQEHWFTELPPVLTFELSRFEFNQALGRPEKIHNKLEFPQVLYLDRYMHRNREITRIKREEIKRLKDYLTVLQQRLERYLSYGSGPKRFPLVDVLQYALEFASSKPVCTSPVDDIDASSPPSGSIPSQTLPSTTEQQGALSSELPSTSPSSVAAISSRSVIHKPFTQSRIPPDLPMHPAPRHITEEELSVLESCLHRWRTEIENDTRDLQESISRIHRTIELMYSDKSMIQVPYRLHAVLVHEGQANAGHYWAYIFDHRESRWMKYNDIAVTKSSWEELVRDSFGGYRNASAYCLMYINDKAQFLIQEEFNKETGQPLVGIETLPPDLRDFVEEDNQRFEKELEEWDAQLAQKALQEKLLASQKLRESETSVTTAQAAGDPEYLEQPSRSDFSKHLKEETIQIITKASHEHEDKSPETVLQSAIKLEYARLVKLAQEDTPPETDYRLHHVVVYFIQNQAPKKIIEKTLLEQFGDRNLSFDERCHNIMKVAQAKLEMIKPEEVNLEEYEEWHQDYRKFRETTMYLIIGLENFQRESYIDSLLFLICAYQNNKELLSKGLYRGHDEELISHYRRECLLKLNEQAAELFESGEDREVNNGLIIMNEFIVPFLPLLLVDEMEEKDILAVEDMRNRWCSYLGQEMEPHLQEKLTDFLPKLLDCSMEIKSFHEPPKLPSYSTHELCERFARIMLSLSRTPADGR
Method in brief: as §1

USP28 = molecular target: T3, USP28 (UniProt Q96RU2)
T3 sequence (whole entry): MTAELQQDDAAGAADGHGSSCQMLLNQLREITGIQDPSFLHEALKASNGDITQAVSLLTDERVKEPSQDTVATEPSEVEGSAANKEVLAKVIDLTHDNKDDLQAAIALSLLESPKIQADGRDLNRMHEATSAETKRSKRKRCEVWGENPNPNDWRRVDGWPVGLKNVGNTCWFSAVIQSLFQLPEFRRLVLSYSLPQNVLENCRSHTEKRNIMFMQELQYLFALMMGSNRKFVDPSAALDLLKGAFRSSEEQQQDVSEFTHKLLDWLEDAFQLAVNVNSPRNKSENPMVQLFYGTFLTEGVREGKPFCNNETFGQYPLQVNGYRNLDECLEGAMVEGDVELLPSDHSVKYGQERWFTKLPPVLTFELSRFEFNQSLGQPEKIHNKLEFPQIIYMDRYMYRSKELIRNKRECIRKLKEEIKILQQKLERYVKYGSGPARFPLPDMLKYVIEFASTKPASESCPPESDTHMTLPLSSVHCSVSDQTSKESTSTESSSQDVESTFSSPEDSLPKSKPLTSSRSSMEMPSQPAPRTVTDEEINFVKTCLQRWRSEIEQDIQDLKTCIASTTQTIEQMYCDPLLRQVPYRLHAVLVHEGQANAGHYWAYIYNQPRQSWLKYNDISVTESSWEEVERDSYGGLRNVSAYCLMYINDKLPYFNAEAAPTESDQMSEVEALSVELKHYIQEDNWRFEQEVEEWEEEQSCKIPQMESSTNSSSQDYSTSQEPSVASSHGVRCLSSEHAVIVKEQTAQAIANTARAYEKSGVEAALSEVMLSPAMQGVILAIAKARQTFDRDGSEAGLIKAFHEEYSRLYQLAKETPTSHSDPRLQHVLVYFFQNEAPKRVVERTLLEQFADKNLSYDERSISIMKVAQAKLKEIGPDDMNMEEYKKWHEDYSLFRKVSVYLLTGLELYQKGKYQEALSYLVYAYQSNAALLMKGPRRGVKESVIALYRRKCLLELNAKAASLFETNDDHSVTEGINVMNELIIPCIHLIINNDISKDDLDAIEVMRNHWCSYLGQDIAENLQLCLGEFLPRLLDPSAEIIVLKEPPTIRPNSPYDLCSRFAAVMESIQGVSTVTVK
Method in brief: as §1

Measured: log2 ratio of Biotin-Ahx-Ub-VS probe labelling

Cc1cccc(NC(=O)[C@@H]2CCCN2C(=O)CCl)n1
inactive: USP19 -0.349 | USP24 -0.45 | USP25 -0.327 | USP28 -0.61
